Data reported in PubChem BioAssay AID1645882 (National Center for Advancing Translational Sciences (NCATS), 2021).
Where “and” joins values, the source holds several entries; their conditions need not be identical. Equal entries are not always repeated. In all, about 16,000 compounds went through this assay and about 120 (0.75%) were called active. Roughly 4% stayed inconclusive and do not appear here. Only a selection was taken, and actives are over-represented in it overall. Some structures have more than one record in an assay (separate samples or runs), and their calls can disagree. Values without a mark were called inactive. Calls follow the shape of the dose curve; as a rule, active = well fitted inhibition curve with a large enough effect; inconclusive = small, poorly fitted or top-dose-only effect; inactive = no such curve, though single readings can be large or run the other way.

Each molecule was assayed against Rap guanine nucleotide exchange factor 3 (Homo sapiens) (UniProt O95398) (assay: Validation qHTS for antagonist of cAMP-regulated guanine nucleotide exchange factor 3 (EPAC1)). Details: EPAC1 Rap1B-BODIPY-GDP exchange, fluorescence; series mostly up to 150 µM; activity change, negative = inhibition: at the top concentration.
How it was run: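 EPAC1 (100 nM) mixed with 250 nM RAP1B-BODIPY-GDP and 50 uM GDP; compounds in concentration series, 5 min at room temperature. Fluorescence (ex 480/em 540 nm) read every 5 min for 30 min; normalized to ATA control and DMSO.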
Also: nearly all actives have a fitted effect of over 75% in size.
Potency is read from the fitted curve at half-maximal effect.

Rap guanine nucleotide exchange factor 3 (Homo sapiens), sequence (O95398 whole entry, looked up): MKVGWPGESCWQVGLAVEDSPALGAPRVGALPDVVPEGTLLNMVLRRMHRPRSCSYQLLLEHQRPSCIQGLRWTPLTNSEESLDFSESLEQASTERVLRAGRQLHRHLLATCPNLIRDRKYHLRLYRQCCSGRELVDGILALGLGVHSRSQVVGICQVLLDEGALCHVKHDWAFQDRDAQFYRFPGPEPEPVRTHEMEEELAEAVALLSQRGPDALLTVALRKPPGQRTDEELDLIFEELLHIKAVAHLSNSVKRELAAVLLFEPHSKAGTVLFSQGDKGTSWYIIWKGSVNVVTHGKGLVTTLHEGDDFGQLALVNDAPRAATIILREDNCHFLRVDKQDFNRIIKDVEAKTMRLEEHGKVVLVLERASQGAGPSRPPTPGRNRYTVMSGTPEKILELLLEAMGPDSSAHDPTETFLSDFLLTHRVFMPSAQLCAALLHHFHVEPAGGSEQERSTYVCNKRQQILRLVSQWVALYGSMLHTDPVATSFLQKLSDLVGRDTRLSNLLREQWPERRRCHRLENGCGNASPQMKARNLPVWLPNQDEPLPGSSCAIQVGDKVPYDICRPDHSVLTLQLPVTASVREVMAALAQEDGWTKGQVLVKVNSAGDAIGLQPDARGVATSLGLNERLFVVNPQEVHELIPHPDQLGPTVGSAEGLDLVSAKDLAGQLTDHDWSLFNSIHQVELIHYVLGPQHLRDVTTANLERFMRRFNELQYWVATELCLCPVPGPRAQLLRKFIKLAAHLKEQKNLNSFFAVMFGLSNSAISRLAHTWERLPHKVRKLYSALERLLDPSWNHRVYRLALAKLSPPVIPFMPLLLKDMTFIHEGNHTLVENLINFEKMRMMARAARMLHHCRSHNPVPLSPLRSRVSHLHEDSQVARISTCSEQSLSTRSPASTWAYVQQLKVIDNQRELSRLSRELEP

In order of falling “activity change, negative = inhibition” value:
1. CC(=O)CC/C=C(\C)CC/C=C(\C)CC/C=C(\C)CCC=C(C)C  24.4%
2. C[C@]12C[C@H](O)CC(CO)(CO)C1[C@H](O)C[C@@]13CC4[C@@H](CC12)[C@@]4(C)C3 (stereo not given in full)  22.1%
3. O=C(Nc1cccc(F)c1)N1CC[C@@]2(CCCN(C(=O)c3ccco3)C2)C1  21%
4. Cc1ccccc1C1(CC(=O)N2CCN(C)CC2)CC(=O)N(Cc2ccncc2)C1=O (stereo not given)  20.6%
5. Cn1c(=O)c(-c2ccccc2)nc2cnc(Nc3ccccc3)nc21  19.1%
6. Cc1cccc(CNC(=O)c2cnn(-c3nccc(-c4ccccc4F)n3)c2C)n1  18.3%
7. CC(C)(C)OC(=O)NS(=O)(=O)NOCc1ccccc1  18.2%
8. CCN(CC)CCOC[C@H]1O[C@@H](O)[C@H](OCCN(CC)CC)[C@@H](O)[C@@H]1O  17.7%
9. O=C(c1csnn1)N1CCC[C@@]2(CCN(c3ncccn3)C2)C1  16.4%
10. C[C@H](CC[C@@H]1OC1(C)C)C1CC[C@H]2[C@@H]3CC=C4C[C@@H](O)CC[C@]4(C)[C@H]3CC[C@]12C (stereo not given in full)  14.3%
11. COc1ccc(N2C(=O)[C@@H]3C[C@H]2CN3Cc2cccn2-c2ccc(Cl)cn2)c(C)c1  12.9%
12. N#Cc1cccc(NC(=O)N2CCC3(CC2)CCN(C(=O)c2cnccn2)CC3)c1  12.3%
13. CCCCCCC[n+]1ccc(C)c2ccccc21  11.7%
14. O=C(c1cccc(F)c1)N1CCC[C@@]2(CCN(Cc3ccncc3)C2)C1  11.1%
15. COc1c2ccccc2nc2occc12  7.29%
16. O=C(O)c1cc(N=Nc2ccc(O)c(C(=O)O)c2)ccc1O  5.06%
17. Cc1cc(C(=O)NCc2nc(-c3ccccc3NC(=O)C3CCCO3)oc2C)nc(C)n1 (stereo not given)  3.75%
18. CCN(CC)CCOc1ccccc1OC  3.14%
19. O=C(NCC1CCC2(CCN(Cc3c[nH]c4ccccc34)CC2)O1)C1CCOCC1 (stereo not given)  2.25%
20. CCCCCCCCCCCC[N+](C)(C)Cc1ccccc1  0.907%
21. O=S(=O)(NCc1ccccc1)[C@@H]1CC2C=CC1C2 (stereo not given in full)  0.734%
22. CCCCCCCCCCCCC[N+](C)(C)Cc1ccccc1  0.354%
23. Nc1ccc(O)c(C(=O)O)c1  0.11%
24. COc1cc(=O)n2c(c1C(=O)N(C)Cc1nonc1C)CCN(Cc1ccc(F)cc1)CC2  -0.441%
25. COC(=O)c1c(OCCN2CCCCC2)cc(=O)n2c1CCN(Cc1cccc3nccnc13)CC2  -0.569%
26. Cc1ccccc1C1(CC(=O)N2CC3(C)CC2CC(C)(C)C3)CC(=O)N(Cc2cccnc2)C1=O (stereo not given)  -2.13%
27. COc1ccc(C(=O)N2CCC3(CC2)CN(c2ccccc2)C3)cc1  -2.38%
28. COc1ccc2c(c1)[C@@]1(C)CCC[C@](C)(CO)C1CC2 (stereo not given in full)  -3.59%
29. C[C@@H]1C(=O)CC2C(C)(C)CCC[C@]2(C)[C@@]1(O)CCc1ccoc1 (stereo not given in full)  -5.75%
30. OC1(c2cccnc2)CCN(Cc2ccc3c(c2)CN(Cc2cc4ccccc4s2)CCO3)CC1  -8.5%
31. O=C(O)/C=C/c1ccc2c(c1)S(=O)(=O)N(C1CCCC1)[C@H]2CC(=O)O  -10.5%
32. CO[C@H]1C=CO[C@@]2(C)Oc3c(C)c(O)c4c(O)c(cc(O)c4c3C2=O)NC(=O)/C(C)=C\C=C/[C@H](C)[C@H](O)[C@@H](C)[C@@H](O)[C@@H](C)[C@H](OC(C)=O)[C@@H]1C  -10.9%
33. CCCCCCCCCCCC[n+]1ccc(C)c2ccccc21  -26.9%
34. COc1cc2c(cc1OC)C1C(=O)c3ccc4c(c3OC1CO2)C=CC(C)(C)O4 (stereo not given)  -27.3%
35. CCOC(=O)/C=C/c1ccc2c(c1)S(=O)(=O)N(C1CCCC1)[C@H]2CC(=O)OCC  -27.3%

`CC(=O)N[C@@H](CSC/C=C(\C)CCC=C(C)C)C(=O)O` was tested, and the Potency was “inactive”.
In the case of `CC(=O)N[C@@H](CSC/C=C(\C)CC/C=C(\C)CC/C=C(\C)CCC=C(C)C)C(=O)O`, the Potency is reported as 56.2 µM (active).
With `CC(=O)/C=C/c1ccc2c(c1)S(=O)(=O)N(C1CCCC1)[C@H]2CC(C)=O` the Potency was 56.2 µM (active).
With `O=C(O)C1=CC(=C(c2ccc(O)c(C(=O)O)c2)c2ccc(O)c(C(=O)O)c2)C=CC1=O` the Potency was 56.2 µM (active) and 1.58 µM (active).
`CO[C@H]1C=CO[C@@]2(C)Oc3c(C)c(O)c4c(O)c(c(/C=N/N5CCN(C)CC5)c(O)c4c3C2=O)NC(=O)/C(C)=C\C=C[C@H](C)[C@H](O)[C@@H](C)[C@@H](O)[C@@H](C)[C@H](OC(C)=O)[C@@H]1C` was tested, and the Potency was 89.1 µM (active).
In the case of `CCCCCCCCCCCCCCCC[n+]1ccc(C)c2ccccc21`, the Potency is reported as 63.1 µM (active).
With `CCCCCCCCCCCCCCCC[N+](C)(C)Cc1ccccc1` the Potency was 112 µM (active).

Work on `CC(=O)N[C@@H](CSC/C=C(\C)CC/C=C(\C)CC/C=C(\C)CCC=C(C)C)C(=O)O` yielded an activity change, negative = inhibition of 32.8% [at 15.3 µM].

For `CC1(C)S[C@@H]2[C@H](NC(=O)C(N)c3ccccc3)C(=O)N2[C@H]1C(=O)OC1OC(=O)c2ccccc21` (stereo not given in full), the “activity change, negative = inhibition” value was 8.83% [at 75.8 µM].

With `CO[C@H]1C=CO[C@@]2(C)Oc3c(C)c(O)c4c(O)c(c(C=NN5CCN(C)CC5)c(O)c4c3C2=O)NC(=O)C(C)=CC=C[C@H](C)[C@H](O)[C@@H](C)[C@@H](O)[C@@H](C)[C@H](OC(C)=O)[C@H]1C` the “activity change, negative = inhibition” value was 11% [at 39.6 µM].
